Measured values published in PubChem BioAssay (EPA / NIEHS).
“And” between values parts separate entries of the source, which are not always exact repeats. Identical values can stand only once. Records with an inconclusive call do not appear. More than one record can exist for a structure, and the calls need not agree. The source made the active and inactive calls. How the source made its calls, unless noted: active means hit-call score of the fitted dose curve at least 0.9, where 1 is the maximum; inactive means score below 0.9.

Tests used:
[1] = read-out: Interleukin-8 (IL8), CXCL8 (gene 3576); assay: BSK_3C_IL8: BioMAP Diversity Plus: 3C Assay for Interleukin-8 (IL8) Biomarker Activity (AID 2283020); conditions: primary human endothelial cells (HUVEC); actives raise or lower the signal
In short: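 HUVEC, 3C stimulation; 24 h compound exposure; IL-8 read by ELISA; gain or loss of signal fitted relative to DMSO control.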

[2] = read-out: Monokine induced gamma interferon (MIG), CXCL9 (gene 4283); assay: BSK_3C_MIG: BioMAP Diversity Plus: 3C Assay for Monokine induced gamma interferon (MIG) Biomarker Activity (AID 2283021); conditions: primary human endothelial cells (HUVEC); actives raise or lower the signal;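 on AC50: MIG protein level measured by immunoassay in the treated endothelial cultures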
In short: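 HUVEC, 3C system; 24 h chemical exposure; MIG by ELISA; bidirectional fit vs DMSO baseline.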

[3] = biological target: human Vitamin D Receptor (VDR), VDR (gene 7421) (UniProt P11473); assay: ATG_VDR_TRANS: Attagene TRANS-FACTORIAL HepG2 Assay for human Vitamin D Receptor (VDR) (AID 2283022; active means hit-call score of the fitted dose curve at least 0.9, where 1 is the maximum)
Sequence of human Vitamin D Receptor (VDR), VDR (gene 7421) (P11473 whole entry, looked up, the tested form may be a part): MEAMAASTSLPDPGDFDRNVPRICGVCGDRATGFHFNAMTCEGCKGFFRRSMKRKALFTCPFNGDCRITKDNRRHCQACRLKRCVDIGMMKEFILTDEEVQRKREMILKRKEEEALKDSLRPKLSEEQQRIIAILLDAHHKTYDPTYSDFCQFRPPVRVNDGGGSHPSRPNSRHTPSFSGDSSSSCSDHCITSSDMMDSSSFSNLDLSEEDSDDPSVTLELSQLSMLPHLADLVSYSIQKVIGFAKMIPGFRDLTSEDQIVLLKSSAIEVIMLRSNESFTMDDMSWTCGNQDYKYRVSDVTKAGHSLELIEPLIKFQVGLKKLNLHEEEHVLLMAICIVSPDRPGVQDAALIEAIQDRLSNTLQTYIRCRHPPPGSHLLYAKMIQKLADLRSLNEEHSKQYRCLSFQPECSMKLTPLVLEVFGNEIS
In short: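 RT-PCR/capillary electrophoresis read-out of reporter mRNA induction in transiently transfected HepG2; 24 h dosing; chimeric NR-Gal4 (TRANS format); gain-of-signal fit against DMSO baseline.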

[4] = BSK_3C_SRB: Viability Assessment in the BioMAP Diversity Plus: 3C Assay (AID 2283023); conditions: primary human endothelial cells (HUVEC);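 further: fitted both ways against DMSO so a hit may be signal rise or drop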
In short: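 HUVEC, 24 h post-dose; 10% TCA fix, 0.1% SRB stain, A560 nm. Bidirectional curve fit vs DMSO negative control.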

[5] = read-out: Matrix Metallopeptidase 1 (MMP1), MMP1 (gene 4312); assay: BSK_BE3C_MMP1: BioMAP Diversity Plus: BE3C Assay for Matrix Metallopeptidase 1 (MMP1) Biomarker Activity (AID 2283024); conditions: primary human bronchial epithelial cells; actives raise or lower the signal
In short: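 ELISA read-out of MMP1 in human lung bronchial epithelial primary cultures, 24 h post-dose; bidirectional curve fit vs DMSO baseline, gain or loss of signal scored.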

[6] = BSK_3C_Vis: BioMAP Diversity Plus: 3C Assay for Morphology Visualization (AID 2283025); conditions: primary human endothelial cells (HUVEC);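 further: fitted both ways so gain or loss versus DMSO counts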
In short: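 HUVEC, 3C system; light microscopy of morphology at 24 h post-dose. Bidirectional fit vs DMSO baseline. Secondary readout, background-control function.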

[7] = read-out: Pselectin, SELP (gene 6403); assay: BSK_4H_Pselectin: BioMAP Diversity Plus: 4H Assay for Pselectin Biomarker Activity (AID 2283026); conditions: primary human endothelial cells (HUVEC); actives raise or lower the signal
In short: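 HUVEC, 24 h chemical exposure; P-selectin read by ELISA. Bidirectional curve fit vs DMSO baseline; gain or loss of signal scored.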

[8] = BSK_4H_SRB: Viability Assessment in the BioMAP Diversity Plus: 4H Assay (AID 2283027); conditions: primary human endothelial cells (HUVEC);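 further: cells exposed to compound for 24 h before staining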;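 on AC50: curves fitted both ways versus DMSO so AC50 may be loss or gain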
In short: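 Cytotoxicity read-out in primary human endothelial cells: after 24 h compound exposure, cells were TCA-fixed (10%), stained with 0.1% SRB and absorbance taken at 560 nm. Values fitted in both directions relative to DMSO.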

[9] = read-out: Thrombomodulin, THBD (gene 7056); assay: BSK_3C_Thrombomodulin: BioMAP Diversity Plus: 3C Assay for Thrombomodulin Biomarker Activity (AID 2283029); conditions: primary human endothelial cells (HUVEC); actives raise or lower the signal
In short: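 HUVEC, 3C conditions; compound 24 h; thrombomodulin by ELISA; bidirectional curve fit vs DMSO baseline; parallel SRB total-protein staining for cytotoxicity.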

[10] = read-out: Urokinase-type plasminogen activator receptor (uPAR), PLAUR (gene 5329); assay: BSK_4H_uPAR: BioMAP Diversity Plus: 4H Assay for Urokinase-type plasminogen activator receptor (uPAR) Biomarker Activity (AID 2283030); conditions: primary human endothelial cells (HUVEC); actives raise or lower the signal
In short: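 HUVEC, 24 h post-dose; uPAR by ELISA; bidirectional fit vs DMSO baseline.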

[11] = read-out: Vascular endothelial growth factor receptor 2 (Homo sapiens) (UniProt P35968); assay: BSK_4H_VEGFRII: BioMAP Diversity Plus: 4H Assay for Vascular endothelial growth factor receptor 2 (VEGFR2) Biomarker Activity (AID 2283031); conditions: primary human endothelial cells (HUVEC); actives raise or lower the signal;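 on AC50: cell-surface VEGFR2 protein level quantified by ELISA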
In short: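 HUVEC (human primary), 4H system; 24 h post-dose; VEGFRII by ELISA; bidirectional curve fit vs DMSO baseline; gain or loss of signal scored.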

[12] = read-out: Human Leukocyte Antigen - DR isotype (HLADR), HLA-DRA (gene 3122); assay: BSK_BE3C_HLADR: BioMAP Diversity Plus: BE3C Assay for Human Leukocyte Antigen - DR isotype (HLADR) Biomarker Activity (AID 2283032); conditions: primary human bronchial epithelial cells; actives raise or lower the signal
In short: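 Primary human bronchial epithelial cells (BE3C); 24 h chemical exposure; HLA-DR by ELISA; bidirectional curve fit vs DMSO baseline.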

[13] = read-out: Vascular cell adhesion molecule 1 (VCAM1), VCAM1 (gene 7412); assay: BSK_4H_VCAM1: BioMAP Diversity Plus: 4H Assay for Vascular cell adhesion molecule 1 (VCAM1) Biomarker Activity (AID 2283033); conditions: primary human endothelial cells (HUVEC); actives raise or lower the signal
In short: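 HUVEC, 24 h post-dose; VCAM-1 by ELISA. Bidirectional curve fit vs DMSO baseline. Parallel SRB total-protein stain (0.1% SRB after 10% TCA fixation, 560 nm) for cytotoxicity.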

[14] = read-out: Interferon-gamma inducible Protein 10 (IP10), CXCL10 (gene 3627); assay: BSK_BE3C_IP10: BioMAP Diversity Plus: BE3C Assay for Interferon-gamma inducible Protein 10 (IP10) Biomarker Activity (AID 2283034); conditions: primary human bronchial epithelial cells; actives raise or lower the signal
In short: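 ELISA readout of IP-10 in BE3C system: primary human bronchial epithelial cells, 24 h post-dosing; bidirectional curve fit vs DMSO baseline.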

[15] = read-out: Monokine induced gamma interferon (MIG), CXCL9 (gene 4283); assay: BSK_BE3C_MIG: BioMAP Diversity Plus: BE3C Assay for Monokine induced gamma interferon (MIG) Biomarker Activity (AID 2283035); conditions: primary human bronchial epithelial cells; actives raise or lower the signal
In short: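 ELISA quantified MIG after 24 h exposure of primary bronchial epithelial cultures, analysed in both directions relative to DMSO. Cytotoxicity tracked in parallel cultures by sulforhodamine B staining.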

[16] = read-out: Transforming growth factor beta 1 (TGFb1), TGFB1 (gene 7040); assay: BSK_BE3C_TGFb1: BioMAP Diversity Plus: BE3C Assay for Transforming growth factor beta 1 (TGFb1) Biomarker Activity (AID 2283036;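 further: TGF-b1 protein level measured by ELISA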); conditions: primary human bronchial epithelial cells; actives raise or lower the signal
In short: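 Read-out: ELISA for TGF-b1 in primary human bronchial epithelial cultures, 24 h post-dose. Bidirectional curve fitting vs DMSO control; gain or loss of signal both scored.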

[17] = read-out: Plasminogen activator inhibitor-1 (PAI1), SERPINE1 (gene 5054); assay: BSK_BE3C_PAI1: BioMAP Diversity Plus: BE3C Assay for Plasminogen activator inhibitor-1 (PAI1) Biomarker Activity (AID 2283037); conditions: primary human bronchial epithelial cells; actives raise or lower the signal
In short: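 ELISA read-out of PAI-1 from human bronchial epithelial primary cells, 24 h post-dosing; bidirectional curve fit vs DMSO baseline, gain or loss of signal scored.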

[18] = read-out: urokinase plasminogen activator (uPA), PLAU (gene 5328); assay: BSK_BE3C_uPA: BioMAP Diversity Plus: BE3C Assay for urokinase plasminogen activator (uPA) Biomarker Activity (AID 2283038); conditions: primary human bronchial epithelial cells; actives raise or lower the signal
In short: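 ELISA read-out of uPA in human lung primary bronchial epithelial cultures, 24 h post-dosing. Gain or loss of signal fitted bidirectionally relative to DMSO baseline; cytotoxicity checked in parallel cultures via SRB total protein stain.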

[19] = read-out: Urokinase-type plasminogen activator receptor (uPAR), PLAUR (gene 5329); assay: BSK_BE3C_uPAR: BioMAP Diversity Plus: BE3C Assay for Urokinase-type plasminogen activator receptor (uPAR) Biomarker Activity (AID 2283039); conditions: primary human bronchial epithelial cells; actives raise or lower the signal
In short: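 ELISA readout of uPAR on human lung primary bronchial epithelial cells, 24 h post-dosing. Bidirectional curve fit relative to DMSO vehicle baseline; gain or loss of signal both scored.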

[20] = BSK_BE3C_SRB: Viability Assessment in the BioMAP Diversity Plus: BE3C Assay (AID 2283028); conditions: primary human bronchial epithelial cells;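 further: fitted both ways so AC50 may mark signal gain or loss versus DMSO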
In short: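 Primary human bronchial epithelium; chemical dosing, 24 h; 10% TCA fix, 0.1% SRB stain, A560; bidirectional fit vs DMSO baseline.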

Measured: AC50

CCN(CC)c1ccc(C=O)cc1
inactive: [1] | [2] | [3] | [4] | [5] | [6] | [7] | [8] | [9] | [10] | [11] | [12] | [13] | [14] | [15] | [16] | [17] | [18] | [19]

O=C(O)CCC(F)(F)C(F)(F)C(F)(F)C(F)(F)C(F)(F)C(F)(F)C(F)(F)F
inactive: [1] | [2] | [3] | [4] | [7] | [8] | [9] | [10] | [11] | [13] | [14] | [15] | [17] | [18] | [19]
active: [5] 3.33 µM and 3.8 µM | [12] 2.48 µM and 3.33 µM | [14] 2.32 µM

OCCCC(F)(F)C(F)(F)C(F)(F)C(F)(F)C(F)(F)C(F)(F)C(F)(F)C(F)(F)F
active: [1] 19.6 µM and 20.6 µM | [2] 50.9 µM and 52.6 µM | [4] 10.5 µM and 28.4 µM | [5] 7.11 µM and 55.2 µM | [7] 32.3 µM and 24.1 µM | [8] 11.1 µM and 20.8 µM | [9] 43.7 µM and 56.3 µM | [10] 31 µM and 43.6 µM | [11] 53.5 µM and 36.8 µM | [12] 44.6 µM and 49.9 µM | [13] 31.2 µM and 45.1 µM | [14] 32.3 µM and 37.7 µM | [15] 56.5 µM and 53.4 µM | [17] 37.8 µM and 30.3 µM | [18] 55.2 µM | [19] 49.4 µM and 54.6 µM
inactive: [3]

O=S(=O)(OCC(F)(F)F)C(F)(F)C(F)(F)C(F)(F)C(F)(F)F
inactive: [1] | [2] | [3] | [4] | [5] | [7] | [8] | [9] | [10] | [11] | [12] | [13] | [14] | [15] | [17] | [18] | [19]

CCN(CCO)S(=O)(=O)C(F)(F)C(F)(F)C(F)(F)C(F)(F)C(F)(F)C(F)(F)C(F)(F)C(F)(F)F
active: [1] 13.7 µM | [4] 27.6 µM and 17.8 µM | [5] 4.15 µM | [8] 45.8 µM and 40.1 µM | [20] 44.5 µM and 37.2 µM | [9] 12.6 µM and 21.8 µM | [12] 43.7 µM and 27.7 µM | [13] 50.6 µM | [14] 35 µM and 14.4 µM | [15] 50.6 µM and 43.2 µM | [17] 30 µM and 15.4 µM | [18] 47.8 µM | [19] 46.4 µM and 36.9 µM
inactive: [1] | [2] | [3] | [5] | [10] | [11] | [13] | [18]

C=CC(=O)OCC(F)(F)C(F)(F)C(F)(F)C(F)(F)C(F)(F)C(F)(F)C(F)(F)C(F)F
inactive: [1] | [2] | [3] | [4] | [5] | [7] | [8] | [10] | [11] | [12] | [13] | [14] | [15] | [17] | [18] | [19]
active: [9] 5.95 µM and 19.2 µM
